About 13,000 (27%) of roughly 48,000 compounds showed an effect of 50% or more. Some of the results follow.
Tested on: Wolbachia pipientis
Assay: Anti-Wolbachia Cell-Based Screen
Format: functional
Set-up: scale not given: in the data most compounds retested in dose-response had high values
Conditions: 5 µM

| SMILES | Percent Effect [%] |
| --- | --- |
| Cc1nccn1C1CCCN(C(=O)c2cc(O)nc3ccccc23)C1 (stereo not drawn) | -15.61 |
| N#Cc1c(N2CCN(CC3CCOC3)CC2)nc2ccccn12 (stereo not drawn) | -4.336 |
| Cc1nnc2n1CCN(CC(=O)Nc1cc(C(C)C)no1)C2 | 1.962 |
| COCCN1CCC(CNC(=O)C2(c3ccccc3)CCOCC2)C1 (stereo not drawn) | 84.82 |
| N#Cc1c(Cl)nsc1NCc1ccc(N2CCC(CO)CC2)cc1 | -1.187 |
| Cc1nc(CN(C)C2CCN(CCc3ccccn3)C2)no1 (stereo not drawn) | 113.1 |
| COc1ccc(CCC2CCCCN2)cc1OC (stereo not drawn) | 89.4 |
| Cc1cc(NC(=O)N2CCOC(C(N)=O)C2)ccc1Br (stereo not drawn) | 158.4 |
| CCCNC(=O)C(C)N1CCC(C(=O)Nc2cnn(CC)c2)CC1 (stereo not drawn) | 103.7 |
| O=C(Nc1cc(F)ccc1OCC1CCCO1)c1ccccn1 (stereo not drawn) | -3.019 |
| CC(C)n1c(C2CCCN(CCS(C)(=O)=O)C2)nc2ccccc21 (stereo not drawn) | -3.684 |
| COc1ccc2c(c1)CC(NCc1cccc(OCC(N)=O)c1)CC2 (stereo not drawn) | 2.98 |
| Cc1cc(N2CCN(Cc3ccccc3)CC(O)C2)nc(N)n1 (stereo not drawn) | 4.027 |
| CCC(CC)C(=O)NCC1(NC(C)c2ccccc2)CCOCC1 (stereo not drawn) | -13.17 |
| COc1ccc(N2CCN(C(=O)Cn3nccc3C)CC2(C)C)cc1 | 3.492 |
| CO[C@H]1CO[C@@]2(CCCN(C(=O)N(C)C)C2)C1 | 112.3 |
| CN1CCC(N(C)C(=O)c2cnn(-c3ccccc3Br)c2N)CC1 | 112.2 |
| Cc1nc(N2CCCN(C(=O)c3ccsc3)CC2)c2cnn(C)c2n1 | 93.06 |
| O=C(NC1CC(=O)N(C2CC2)C1)c1cccs1 (stereo not drawn) | 3.357 |
| C[C@H]1C[C@H]2CN(C(=O)c3ccncn3)CC[C@H]2O1 | 2.98 |
| CN(Cc1ccco1)C(=O)CN1CCCC1c1cccs1 (stereo not drawn) | -12.25 |

| SMILES | Percent Effect [%] |
| --- | --- |
| NC(=O)C1CN(C(=O)Nc2ccc(SC(F)(F)F)cc2)CCO1 (stereo not drawn) | 111.1 |
| CCOCC1(CNCc2cc(O)c3cc(C)ccc3n2)CC1 | 1.355 |
| CCc1nsc(N2CCN(C(=O)COc3ccccc3)CC2)n1 | -3.89 |
| CC(C)N(C)C(=O)C1CCC(=O)N(CCc2cccc(F)c2)C1 (stereo not drawn) | -15.9 |
| CC(O)CN1CCN(Cc2cccc(C(=O)N(C)C)c2)CC1 (stereo not drawn) | -11.87 |
| CCc1ccccc1C(=O)N1CCN(S(C)(=O)=O)[C@@H](C)C1 | 7.255 |
| Cc1ccccc1-c1cncc(C2CCN(C(C)C)CC2)n1 | -0.08562 |
| CN(C)C(C(=O)NCCSc1ncn[nH]1)c1cccc(F)c1 (stereo not drawn) | -5.881 |
| Cc1nn(C)cc1CN1CCc2nc3sccc3c(=O)n2CC1 | 108 |
| O=C(NCCc1nnc2n1CCC2)NCC1(c2ccc(F)cc2)CC1 | 123.4 |
| CCC(CC)c1cc(CNC(=O)N2CCC[C@@H]2CO)on1 | -2.754 |
| N#Cc1ccc(N2CCN(c3ccc4nncn4n3)CC2)nc1 | -1.975 |
| CS(=O)(=O)N1CCN2C(=O)N(C3CCCCC3)C[C@H]2C1 | -8.389 |
| CN(C)C(=O)NCc1cc(=O)n2c(n1)CN(Cc1ccoc1)CCC2.O=C(O)C(F)(F)F | 87.23 |
| COCCN1CCCC2(CCN(c3nccnc3N(C)C)C2)C1=O (stereo not drawn) | -5.787 |
| Cc1cc(-c2cc(N)c(=O)n(CC(=O)NC3CCCC3)n2)c(C)o1 | 122.3 |
| O=C(COCC(F)(F)F)NC1CCCc2cc(OC(F)F)ccc21 (stereo not drawn) | -1.083 |
| Cc1ccc(N2CCc3sc(C(=O)N4CCOCC4)cc32)nn1 | 84.11 |
| CCN(C(=O)c1nc2c(s1)CCCN2c1ccc(C)nn1)C(C)C | 87.32 |
| Cc1nccn1-c1ccc(NC(=O)C2CCCN2CC2CC2)cc1 (stereo not drawn) | 11.95 |
| CCC(O)CN(C)Cc1nnc2ccccn12 (stereo not drawn) | -1.119 |

| SMILES | Percent Effect [%] |
| --- | --- |
| COc1ccccc1CN1CC[C@]2(C[C@@H](OCC(=O)N(C)C)CO2)C1.O=C(O)C(F)(F)F | -8.079 |
| O=C(c1cnccn1)N1C[C@@H](c2ccccc2)[C@@]2(CCNC2=O)C1 | -14.79 |
| O=C(O)C(F)(F)F.O=C(O)C(F)(F)F.O=C1[C@@H]2CCN(C3CCOCC3)C[C@@H]2OCCN1Cc1cccnc1 | 1.497 |
| CCCOc1ccc(CNc2cncc(-n3cccn3)n2)cc1 | 92.88 |
| CNc1nc(N2CCN(C3CCCCC3)C(CCO)C2)nc2c1CCC2 (stereo not drawn) | 13.4 |
| Cc1n[nH]cc1CNCC1(c2ccccc2Cl)CCOCC1 | 10.52 |
| COc1cccc(C(=O)N2CCCC(C(=O)CCc3ccccc3)C2)c1 (stereo not drawn) | -1.62 |
| Cc1cc(N2CCN(C(=O)c3cc(Cl)c[nH]3)CC2)nc(N)n1 | 3.543 |
| CC(=O)N(C)CC(=O)Nc1ccc(C)cc1OCc1ccccc1 | 2.382 |
| CCCNC(=O)c1nc2c(o1)CN(c1ncccn1)C2 | -1.924 |
| O=C(Nc1cc(F)ccc1OCC1CCCO1)c1ccoc1 (stereo not drawn) | -0.8662 |
| COc1ccc(C(=O)N2CCC(C3CCN(c4ncccn4)CC3)C2)o1 (stereo not drawn) | -7.407 |
| Cc1ccc(CC(NC(=O)Cn2cnnn2)c2ccccn2)cc1 (stereo not drawn) | 13.96 |
| CCC(CC)NC(=O)c1cccnc1-n1cccn1 | 10.93 |
| Cc1cc(C2CCCN(Cc3cccnc3)C2)n[nH]1 (stereo not drawn) | -3.647 |
| Cc1cc(N2CCCC(N(C)C)C2)n2nc(C)cc2n1 (stereo not drawn) | 4.471 |
| Cc1cccc2sc(NC(=O)CN3CCC(C)CC3)nc12 | -4.691 |
| CS(=O)(=O)N1CC2(CCCN2Cc2ccc(Cl)cc2)Cc2ccccc21 (stereo not drawn) | 113.6 |
| Cn1ncc(C2CC(=O)NCc3nc4sccn4c32)c1C1CC1 (stereo not drawn) | -19.57 |
| CCc1ncc2c(n1)CN(CCCOc1ccc(C#N)cc1)CC2 | -6.685 |
| COc1cccc2c1OCC(C(=O)NCCCn1nc(C)c(Cl)c1C)C2 (stereo not drawn) | -39.79 |
